Data: the supplement of paper PMC4466140

Target: AgAbp1
Experiment: SPOT peptide array binding signal intensity (averaged, normalized) (arbitrary units (background-subtracted, floor 0; scale differs between SH3 domains)); higher = stronger binding of the SH3 domain to the peptide
Outline: (§1)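 Binding signal is given in arbitrary units that differ between domains and is the normalized, background-subtracted spot intensity averaged across replicates. Each GST-SH3 fusion from one of four yeast species was made in E. coli BL21(DE3), purified on glutathione Sepharose and incubated at 10 μg/ml overnight at 4°C on cellulose-bound synthetic 15-mer peptides in which cysteines were replaced by serines. Detection used anti-GST antibody, an HRP anti-mouse secondary and luminol, followed by imaging and Genespotter quantification.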

Row | Binder | SPOT peptide array binding signal intensity
1 | SRYRRPLTLLLLKPF | 16

Target: AgBbc1
Experiment: as above
Outline: as §1

Row | Binder | SPOT peptide array binding signal intensity
2 | SRYRRPLTLLLLKPF | 6

Target: AgBem1-D1
Experiment: as above
Outline: as §1

Row | Binder | SPOT peptide array binding signal intensity
3 | SRYRRPLTLLLLKPF | 0.5

Target: AgBzz1-D1
Experiment: as above
Outline: as §1

Row | Binder | SPOT peptide array binding signal intensity
4 | SRYRRPLTLLLLKPF | 23

Target: AgBzz1-D2
Experiment: as above
Outline: as §1

Row | Binder | SPOT peptide array binding signal intensity
5 | SRYRRPLTLLLLKPF | 17

Target: AgCyk3
Experiment: as above
Outline: as §1

Row | Binder | SPOT peptide array binding signal intensity
6 | SRYRRPLTLLLLKPF | 1

Target: AgFus1
Experiment: as above
Outline: as §1

Row | Binder | SPOT peptide array binding signal intensity
7 | SRYRRPLTLLLLKPF | 965

Target: AgHof1
Experiment: as above
Outline: as §1

Row | Binder | SPOT peptide array binding signal intensity
8 | SRYRRPLTLLLLKPF | 13.8

Target: AgHse1
Experiment: as above
Outline: as §1

Row | Binder | SPOT peptide array binding signal intensity
9 | SRYRRPLTLLLLKPF | 1270

Target: AgLsb1
Experiment: as above
Outline: as §1

Row | Binder | SPOT peptide array binding signal intensity
10 | SRYRRPLTLLLLKPF | ≤ 0

Target: AgLsb4
Experiment: as above
Outline: as §1

Row | Binder | SPOT peptide array binding signal intensity
11 | SRYRRPLTLLLLKPF | 270

Target: AgMyo5
Experiment: as above
Outline: as §1

Row | Binder | SPOT peptide array binding signal intensity
12 | SRYRRPLTLLLLKPF | 0.5

Target: AgNbp2
Experiment: as above
Outline: as §1

Row | Binder | SPOT peptide array binding signal intensity
13 | SRYRRPLTLLLLKPF | 97.5

Target: AgRvs167
Experiment: as above
Outline: as §1

Row | Binder | SPOT peptide array binding signal intensity
14 | SRYRRPLTLLLLKPF | 5.17

Target: AgSho1
Experiment: as above
Outline: as §1

Row | Binder | SPOT peptide array binding signal intensity
15 | SRYRRPLTLLLLKPF | 334

Target: AgSla1-D1-D2
Experiment: as above
Outline: as §1

Row | Binder | SPOT peptide array binding signal intensity
16 | SRYRRPLTLLLLKPF | 40

Target: AgSla1-D3
Experiment: as above
Outline: as §1

Row | Binder | SPOT peptide array binding signal intensity
17 | SRYRRPLTLLLLKPF | 4

Target: CaAbp1-D1
Experiment: as above
Outline: as §1

Row | Binder | SPOT peptide array binding signal intensity
18 | SRYRRPLTLLLLKPF | 155

Target: CaAbp1-D2
Experiment: as above
Outline: as §1

Row | Binder | SPOT peptide array binding signal intensity
19 | SRYRRPLTLLLLKPF | 128

Target: CaBbc1
Experiment: as above
Outline: as §1

Row | Binder | SPOT peptide array binding signal intensity
20 | SRYRRPLTLLLLKPF | 38

Target: CaBem1-D1
Experiment: as above
Outline: as §1

Row | Binder | SPOT peptide array binding signal intensity
21 | SRYRRPLTLLLLKPF | 8.5

Target: CaBzz1-D1
Experiment: as above
Outline: as §1

Row | Binder | SPOT peptide array binding signal intensity
22 | SRYRRPLTLLLLKPF | 26.5

Target: CaBzz1-D2
Experiment: as above
Outline: as §1

Row | Binder | SPOT peptide array binding signal intensity
23 | SRYRRPLTLLLLKPF | 14.2

Target: CaCyk3
Experiment: as above
Outline: as §1

Row | Binder | SPOT peptide array binding signal intensity
24 | SRYRRPLTLLLLKPF | 9

Target: CaFus1
Experiment: as above
Outline: as §1

Row | Binder | SPOT peptide array binding signal intensity
25 | SRYRRPLTLLLLKPF | 1410

Target: CaHof1
Experiment: as above
Outline: as §1

Row | Binder | SPOT peptide array binding signal intensity
26 | SRYRRPLTLLLLKPF | 0.5

Target: CaHse1
Experiment: as above
Outline: as §1

Row | Binder | SPOT peptide array binding signal intensity
27 | SRYRRPLTLLLLKPF | 80.8

Target: CaLsb1
Experiment: as above
Outline: as §1

Row | Binder | SPOT peptide array binding signal intensity
28 | SRYRRPLTLLLLKPF | 2.5

Target: CaLsb4
Experiment: as above
Outline: as §1

Row | Binder | SPOT peptide array binding signal intensity
29 | SRYRRPLTLLLLKPF | 37

Target: CaMyo5
Experiment: as above
Outline: as §1

Row | Binder | SPOT peptide array binding signal intensity
30 | SRYRRPLTLLLLKPF | ≤ 0

Target: CaNbp2
Experiment: as above
Outline: as §1

Row | Binder | SPOT peptide array binding signal intensity
31 | SRYRRPLTLLLLKPF | 870

Target: CaRvs167
Experiment: as above
Outline: as §1

Row | Binder | SPOT peptide array binding signal intensity
32 | SRYRRPLTLLLLKPF | 66.8

Target: CaRvs167-3
Experiment: as above
Outline: as §1

Row | Binder | SPOT peptide array binding signal intensity
33 | SRYRRPLTLLLLKPF | 141

Target: CaSho1
Experiment: as above
Outline: as §1

Row | Binder | SPOT peptide array binding signal intensity
34 | SRYRRPLTLLLLKPF | 493

Target: CaSla1-D1-D2
Experiment: as above
Outline: as §1

Row | Binder | SPOT peptide array binding signal intensity
35 | SRYRRPLTLLLLKPF | ≤ 0

Target: CaSla1-D3
Experiment: as above
Outline: as §1

Row | Binder | SPOT peptide array binding signal intensity
36 | SRYRRPLTLLLLKPF | 39.2

Target: ScAbp1
Experiment: as above
Outline: as §1

Row | Binder | SPOT peptide array binding signal intensity
37 | SRYRRPLTLLLLKPF | 83

Target: ScBbc1
Experiment: as above
Outline: as §1

Row | Binder | SPOT peptide array binding signal intensity
38 | SRYRRPLTLLLLKPF | 2.5

Target: ScBem1-D1
Experiment: as above
Outline: as §1

Row | Binder | SPOT peptide array binding signal intensity
39 | SRYRRPLTLLLLKPF | 10

Target: ScBzz1-D1
Experiment: as above
Outline: as §1

Row | Binder | SPOT peptide array binding signal intensity
40 | SRYRRPLTLLLLKPF | 13

Target: ScBzz1-D2
Experiment: as above
Outline: as §1

Row | Binder | SPOT peptide array binding signal intensity
41 | SRYRRPLTLLLLKPF | 74.5

Target: ScCyk3
Experiment: as above
Outline: as §1

Row | Binder | SPOT peptide array binding signal intensity
42 | SRYRRPLTLLLLKPF | 28

Target: ScFus1
Experiment: as above
Outline: as §1

Row | Binder | SPOT peptide array binding signal intensity
43 | SRYRRPLTLLLLKPF | 546

Target: ScHof1
Experiment: as above
Outline: as §1

Row | Binder | SPOT peptide array binding signal intensity
44 | SRYRRPLTLLLLKPF | 1

Target: ScHse1
Experiment: as above
Outline: as §1

Row | Binder | SPOT peptide array binding signal intensity
45 | SRYRRPLTLLLLKPF | 2310

Target: ScLsb1
Experiment: as above
Outline: as §1

Row | Binder | SPOT peptide array binding signal intensity
46 | SRYRRPLTLLLLKPF | 12.5

Target: ScLsb2
Experiment: as above
Outline: as §1

Row | Binder | SPOT peptide array binding signal intensity
47 | SRYRRPLTLLLLKPF | 2

Target: ScLsb3
Experiment: as above
Outline: as §1

Row | Binder | SPOT peptide array binding signal intensity
48 | SRYRRPLTLLLLKPF | 107

Target: ScLsb4
Experiment: as above
Outline: as §1

Row | Binder | SPOT peptide array binding signal intensity
49 | SRYRRPLTLLLLKPF | 31.5

Target: ScMyo3
Experiment: as above
Outline: as §1

Row | Binder | SPOT peptide array binding signal intensity
50 | SRYRRPLTLLLLKPF | 0.5

Target: ScMyo5
Experiment: as above
Outline: as §1

Row | Binder | SPOT peptide array binding signal intensity
51 | SRYRRPLTLLLLKPF | 0.5

Target: ScNbp2
Experiment: as above
Outline: as §1

Row | Binder | SPOT peptide array binding signal intensity
52 | SRYRRPLTLLLLKPF | 234

Target: ScPex13
Experiment: as above
Outline: as §1

Row | Binder | SPOT peptide array binding signal intensity
53 | SRYRRPLTLLLLKPF | 1

Target: ScRvs167
Experiment: as above
Outline: as §1

Row | Binder | SPOT peptide array binding signal intensity
54 | SRYRRPLTLLLLKPF | 11

Target: ScSho1
Experiment: as above
Outline: as §1

Row | Binder | SPOT peptide array binding signal intensity
55 | SRYRRPLTLLLLKPF | 648

Target: ScSla1-D1-D2
Experiment: as above
Outline: as §1

Row | Binder | SPOT peptide array binding signal intensity
56 | SRYRRPLTLLLLKPF | 1

Target: ScSla1-D3
Experiment: as above
Outline: as §1

Row | Binder | SPOT peptide array binding signal intensity
57 | SRYRRPLTLLLLKPF | 8

Target: SpAbp1-D1
Experiment: as above
Outline: as §1

Row | Binder | SPOT peptide array binding signal intensity
58 | SRYRRPLTLLLLKPF | 199

Target: SpBbc1
Experiment: as above
Outline: as §1

Row | Binder | SPOT peptide array binding signal intensity
59 | SRYRRPLTLLLLKPF | 6.25

Target: SpBzz1-D1
Experiment: as above
Outline: as §1

Row | Binder | SPOT peptide array binding signal intensity
60 | SRYRRPLTLLLLKPF | 18

Target: SpBzz1-D2
Experiment: as above
Outline: as §1

Row | Binder | SPOT peptide array binding signal intensity
61 | SRYRRPLTLLLLKPF | ≤ 0

Target: SpCyk3
Experiment: as above
Outline: as §1

Row | Binder | SPOT peptide array binding signal intensity
62 | SRYRRPLTLLLLKPF | 4

Target: SpHof1
Experiment: as above
Outline: as §1

Row | Binder | SPOT peptide array binding signal intensity
63 | SRYRRPLTLLLLKPF | 144

Target: SpHof1-2
Experiment: as above
Outline: as §1

Row | Binder | SPOT peptide array binding signal intensity
64 | SRYRRPLTLLLLKPF | 21.8

Target: SpHof1-3
Experiment: as above
Outline: as §1

Row | Binder | SPOT peptide array binding signal intensity
65 | SRYRRPLTLLLLKPF | 686

Target: SpHse1
Experiment: as above
Outline: as §1

Row | Binder | SPOT peptide array binding signal intensity
66 | SRYRRPLTLLLLKPF | 643

Target: SpLsb1
Experiment: as above
Outline: as §1

Row | Binder | SPOT peptide array binding signal intensity
67 | SRYRRPLTLLLLKPF | 3

Target: SpLsb4
Experiment: as above
Outline: as §1

Row | Binder | SPOT peptide array binding signal intensity
68 | SRYRRPLTLLLLKPF | 67

Target: SpMyo1
Experiment: as above
Outline: as §1

Row | Binder | SPOT peptide array binding signal intensity
69 | SRYRRPLTLLLLKPF | 4.5

Target: SpNbp2
Experiment: as above
Outline: as §1

Row | Binder | SPOT peptide array binding signal intensity
70 | SRYRRPLTLLLLKPF | 374

Target: SpPex13
Experiment: as above
Outline: as §1

Row | Binder | SPOT peptide array binding signal intensity
71 | SRYRRPLTLLLLKPF | 11.5

Target: SpRvs167
Experiment: as above
Outline: as §1

Row | Binder | SPOT peptide array binding signal intensity
72 | SRYRRPLTLLLLKPF | 13.8

Target: SpSla1-D1-D2
Experiment: as above
Outline: as §1

Row | Binder | SPOT peptide array binding signal intensity
73 | SRYRRPLTLLLLKPF | 5

Target: SpSla1-D3
Experiment: as above
Outline: as §1

Row | Binder | SPOT peptide array binding signal intensity
74 | SRYRRPLTLLLLKPF | 6.5
